Results reported in the supplement of paper PMC10849652.
Targets with a hit are over-represented here; the source holds about 7,900 in all. About 0.6% of all pairs of compound and target were hits.

Columns and labels:
Experiment in all cases: log2 fold change, soluble protein after heating vs DMSO (PISA); higher = thermal stabilisation; K562 cells, 10 uM, 30 min; active = over 0.2 and 3.5 SD of the protein, either way, in both replicates (recomputed)
[1] = compound: CC1=C(C=C(C=C1)NC(=O)C2=CC(=CC=C2)C(C)(C)C#N)NC3=CC4=C(C=C3)N=CN(C4=O)C
How it was run: (§1)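 K562 cells at 2×10^6 cells/mL were given 10 μM compound for 30 min. Aliquots then went through 3 min of heating across 48°C-58°C, were pooled, and were extracted in PBS with 0.5% NP-40 at 4°C, and the supernatant after 21,000xg for 90 min was quantified by TMTpro 16plex LC-MS/MS with channel sums equalised. Thermal stability relative to control samples, from duplicates, is given as log2 fold change.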

[2] = compound: CC1=C(C=C(C=C1)NC(=O)C2=CC(=CC=C2)N(C)C)NC(=O)C3=CC=C(C=C3)O
How it was run: as §1

[3] = compound: CC1=CC=C(C=C1)SC2=C3C=C(SC3=CN=C2)C(=O)N
How it was run: as §1

[4] = compound: CC1=NC(=CC=C1)C2=C(N=C(N2)C(C)(C)C)C3=CC4=NC=CN=C4C=C3
How it was run: as §1

[5] = compound: CCCCN(Cc1ccc(C(=O)NO)cc1)C(=O)Nc1ccccc1 [Nexturastat A]
How it was run: as §1

[6] = compound: CCCS(=O)(=O)Nc1ccc(F)c(C(=O)c2c[nH]c3ncc(-c4ccc(Cl)cc4)cc23)c1F [vemurafenib]
How it was run: as §1

[7] = compound: CCCS(=O)(=O)Nc1ccc(F)c(C(=O)c2c[nH]c3ncc(Cl)cc23)c1F
How it was run: as §1

[8] = compound: CCCc1cc(C)[nH]c(=O)c1CNC(=O)c1cc(-c2ccnc(N3CCN(C)CC3)c2)cc2c1cnn2C(C)C
How it was run: as §1

[9] = compound: CCN(CC)Cc1ccc2cc(COC(=O)Nc3ccc(C(=O)NO)cc3)ccc2c1 [givinostat]
How it was run: as §1

[10] = compound: CCN(CCCOc1ccc2c(Nc3cc(CC(=O)Nc4cccc(F)c4)[nH]n3)ncnc2c1)CCOP(=O)(O)O [barasertib]
How it was run: as §1

[11] = compound: CC[C@@H]1C(=O)N(C)c2cnc(Nc3ccc(C(=O)NC4CCN(C)CC4)cc3OC)nc2N1C1CCCC1
How it was run: as §1

[12] = compound: CC[C@@H]1C(=O)N(C)c2cnc(Nc3ccc(C(=O)N[C@H]4CC[C@H](N5CCN(CC6CC6)CC5)CC4)cc3OC)nc2N1C(C)C [volasertib]
How it was run: as §1

[13] = compound: CC[C@H](C)N1C=C(C2=C(C=C(C=C21)C3=CN=C(C=C3)N4CCNCC4)C(=O)NCC5=C(C=C(NC5=O)C)C)C
How it was run: as §1

[14] = compound: CC[C@H](C)[C@@H](C(=O)N[C@@H]([C@@H](C)O)C(=O)N[C@@H](CC(C)C)C(=O)[C@]1(CO1)C)NC(=O)[C@H]([C@@H](C)CC)N(C)C(=O)C [epoxomicin]
How it was run: as §1

[15] = compound: CCn1c(C(=O)N(C2CC2)C2CC2)cc2c3c(ncn3C)c(Nc3cc(C)n(C)n3)nc21
How it was run: as §1

[16] = compound: CCn1cc(-c2ccnc3[nH]c(-c4cccc(CN(C)C)c4)cc23)c(-c2ccc(NC(=O)N(C)C)cc2)n1
How it was run: as §1

[17] = compound: CN(C)CC(=O)Nc1ccc2[nH]c(=O)c3ccccc3c2c1
How it was run: as §1

[18] = compound: CN(CCOC1=CC=C(C=C1)C[C@H]2C(=O)NC(=O)S2)C3=CC=CC=N3 (racemic) [rosiglitazone]
How it was run: as §1

[19] = compound: CN1C2=C(C3=C1C(=O)N(N=C3)CC4=CC(=CC=C4)N)SC(=C2)S(=O)C
How it was run: as §1

[20] = compound: CN1CCC(CNc2ccc3ncc(-c4cccc(OC(F)(F)F)c4)n3n2)CC1
How it was run: as §1

Measured: log2 fold change

TCERG1 (UniProt O14776)
active: [12] -0.445
inactive: [1] 0.061 | [2] -0.147 | [3] 0.08 | [4] 0.077 | [5] -0.144 | [6] 0.118 | [7] 0.135 | [8] -0.006 | [9] 0.146 | [10] 0.107 | [11] -0.145 | [13] 0.133 | [14] 0.116 | [15] -0.076 | [16] -0.032 | [17] 0.135 | [18] 0.071 | [19] -0.038 | [20] -0.136

THRAP3 (UniProt Q9Y2W1)
inactive: [1] -0.008 | [2] 0.004 | [3] -0.056 | [4] -0.035 | [5] 0.109 | [6] 0.063 | [7] -0.01 | [8] 0.197 | [9] 0.093 | [10] -0.099 | [11] 0.03 | [12] 0.098 | [13] -0.137 | [14] -0.093 | [15] -0.013 | [16] 0.101 | [17] -0.026 | [18] -0.007 | [19] 0.025 | [20] -0.058

SMAP (UniProt O00193)
UniProt O00193, sequence (O00193 whole entry, looked up): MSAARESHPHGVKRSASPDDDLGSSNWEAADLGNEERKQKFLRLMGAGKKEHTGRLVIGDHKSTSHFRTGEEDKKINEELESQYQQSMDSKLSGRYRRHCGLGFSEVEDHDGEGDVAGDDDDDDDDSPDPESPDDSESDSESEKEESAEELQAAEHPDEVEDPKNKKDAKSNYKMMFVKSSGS
inactive: [1] -0.018 | [2] -0.002 | [3] -0.03 | [4] 0.062 | [5] -0.059 | [6] -0.006 | [7] 0.001 | [8] -0.107 | [9] -0.02 | [10] 0.008 | [11] -0.024 | [12] 0.023 | [13] -0.043 | [14] 0.06 | [15] -0.02 | [16] 0.014 | [17] -0.011 | [18] -0.038 | [19] -0.088 | [20] -0.045

SMG1 (UniProt Q96Q15)
active: [12] -0.391
inactive: [1] -0.068 | [2] -0.048 | [3] 0.031 | [4] 0.012 | [5] 0.045 | [6] 0.029 | [7] 0.077 | [8] -0.096 | [9] 0.05 | [10] 0.075 | [11] -0.137 | [13] 0.158 | [14] 0.024 | [15] 0.002 | [16] 0.05 | [17] 0.046 | [18] -0.003 | [19] 0.129 | [20] -0.02

TM9SF4 (UniProt Q92544)
UniProt Q92544, sequence (Q92544 whole entry, looked up): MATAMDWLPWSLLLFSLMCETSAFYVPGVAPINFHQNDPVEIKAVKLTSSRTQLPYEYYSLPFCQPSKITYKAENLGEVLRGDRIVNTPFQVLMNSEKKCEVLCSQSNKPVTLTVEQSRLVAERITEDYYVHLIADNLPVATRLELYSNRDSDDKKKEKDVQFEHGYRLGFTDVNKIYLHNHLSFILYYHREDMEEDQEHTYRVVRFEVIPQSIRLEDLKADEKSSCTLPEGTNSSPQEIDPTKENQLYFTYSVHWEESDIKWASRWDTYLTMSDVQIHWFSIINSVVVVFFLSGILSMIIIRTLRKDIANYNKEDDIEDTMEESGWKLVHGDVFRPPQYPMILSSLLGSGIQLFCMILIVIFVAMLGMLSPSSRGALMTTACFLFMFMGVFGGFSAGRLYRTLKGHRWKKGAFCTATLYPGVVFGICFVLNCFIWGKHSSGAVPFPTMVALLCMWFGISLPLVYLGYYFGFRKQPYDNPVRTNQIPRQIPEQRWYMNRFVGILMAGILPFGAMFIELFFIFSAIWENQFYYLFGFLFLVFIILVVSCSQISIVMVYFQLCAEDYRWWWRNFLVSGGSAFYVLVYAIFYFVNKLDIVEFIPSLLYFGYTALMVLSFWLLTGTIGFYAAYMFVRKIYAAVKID
inactive: [1] 0.084 | [2] -0.022 | [3] 0.014 | [4] -0.012 | [5] -0.029 | [6] 0.031 | [7] 0.073 | [8] 0.034 | [9] 0.054 | [10] 0.004 | [11] -0.225 | [13] 0.024 | [14] -0.055 | [15] 0.035 | [16] 0.052 | [17] 0.001 | [18] 0.082 | [19] -0.05 | [20] -0.084
active: [12] -0.484

TBC1D24 (UniProt Q9ULP9)
UniProt Q9ULP9, sequence (Q9ULP9 whole entry, looked up): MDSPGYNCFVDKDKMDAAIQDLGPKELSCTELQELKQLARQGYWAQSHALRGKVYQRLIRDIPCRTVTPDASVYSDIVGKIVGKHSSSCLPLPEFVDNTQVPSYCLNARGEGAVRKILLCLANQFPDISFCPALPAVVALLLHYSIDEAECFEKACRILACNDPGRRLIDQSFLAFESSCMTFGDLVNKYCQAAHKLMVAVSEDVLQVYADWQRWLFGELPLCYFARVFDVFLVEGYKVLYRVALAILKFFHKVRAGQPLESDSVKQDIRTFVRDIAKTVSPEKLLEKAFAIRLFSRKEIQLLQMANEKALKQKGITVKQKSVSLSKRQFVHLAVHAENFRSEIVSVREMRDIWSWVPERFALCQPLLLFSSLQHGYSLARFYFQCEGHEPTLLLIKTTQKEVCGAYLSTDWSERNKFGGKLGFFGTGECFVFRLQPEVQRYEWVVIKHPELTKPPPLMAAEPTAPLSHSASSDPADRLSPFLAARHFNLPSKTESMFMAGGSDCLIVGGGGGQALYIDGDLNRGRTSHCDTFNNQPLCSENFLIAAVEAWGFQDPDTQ
inactive: [1] -0.018 | [2] -0.012 | [3] 0.005 | [4] 0.006 | [5] -0.024 | [6] 0.019 | [7] 0.046 | [8] -0.033 | [9] 0.005 | [10] -0.019 | [11] 0.025 | [12] -0.028 | [13] 0.05 | [14] -0.011 | [15] -0.006 | [16] -0.175 | [17] 0.018 | [18] 0.075 | [19] -0.067 | [20] -0.236

SNX6 (UniProt Q9UNH7)
UniProt Q9UNH7, sequence (Q9UNH7 whole entry, looked up): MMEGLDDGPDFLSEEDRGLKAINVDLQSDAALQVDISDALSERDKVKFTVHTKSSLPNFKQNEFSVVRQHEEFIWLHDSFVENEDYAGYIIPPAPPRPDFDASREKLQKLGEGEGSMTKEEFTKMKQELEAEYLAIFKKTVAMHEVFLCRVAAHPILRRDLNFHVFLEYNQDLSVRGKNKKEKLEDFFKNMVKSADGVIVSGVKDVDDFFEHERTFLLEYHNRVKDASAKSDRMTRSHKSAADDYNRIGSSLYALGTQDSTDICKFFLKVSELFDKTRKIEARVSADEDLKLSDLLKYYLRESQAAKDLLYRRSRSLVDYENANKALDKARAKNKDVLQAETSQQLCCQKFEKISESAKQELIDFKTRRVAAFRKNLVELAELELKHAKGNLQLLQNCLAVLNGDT
active: [20] -0.77
inactive: [1] -0.04 | [2] -0.016 | [3] 0.019 | [4] 0.021 | [5] -0.025 | [6] -0.003 | [7] 0.076 | [8] 0.006 | [9] 0.077 | [10] 0.079 | [11] -0.142 | [12] -0.047 | [13] 0.117 | [14] 0.015 | [15] -0.141 | [16] -0.131 | [17] 0.005 | [18] 0.08 | [19] 0.016

TIMM21 (UniProt Q9BVV7)
UniProt Q9BVV7, sequence (Q9BVV7 whole entry, looked up): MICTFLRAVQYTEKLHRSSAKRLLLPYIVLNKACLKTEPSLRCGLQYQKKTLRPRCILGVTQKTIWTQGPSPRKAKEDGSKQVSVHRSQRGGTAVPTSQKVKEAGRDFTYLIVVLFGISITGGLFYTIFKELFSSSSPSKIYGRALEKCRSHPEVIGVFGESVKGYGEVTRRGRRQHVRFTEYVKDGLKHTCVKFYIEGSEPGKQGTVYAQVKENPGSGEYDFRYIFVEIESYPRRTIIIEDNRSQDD
active: [12] -0.286
inactive: [1] 0.014 | [2] 0.008 | [3] 0.035 | [4] 0.058 | [5] -0.121 | [6] 0.032 | [7] 0.067 | [8] -0.005 | [9] 0.005 | [10] 0.034 | [11] -0.133 | [13] 0.034 | [14] -0.041 | [15] 0.029 | [16] -0.028 | [17] -0.025 | [18] 0.05 | [19] -0.044 | [20] -0.227

THYN1 (UniProt Q9P016)
inactive: [1] 0.008 | [2] 0.013 | [3] 0.003 | [4] 0.056 | [5] -0.022 | [6] -0.004 | [7] -0.004 | [8] 0.003 | [9] -0.135 | [10] 0.008 | [11] 0.059 | [12] 0.09 | [13] 0.048 | [14] 0.016 | [15] 0.072 | [16] -0.04 | [17] -0.004 | [18] 0.001 | [19] -0.09 | [20] 0.09

SRSF11 (UniProt Q05519)
UniProt Q05519, sequence (Q05519 whole entry, looked up): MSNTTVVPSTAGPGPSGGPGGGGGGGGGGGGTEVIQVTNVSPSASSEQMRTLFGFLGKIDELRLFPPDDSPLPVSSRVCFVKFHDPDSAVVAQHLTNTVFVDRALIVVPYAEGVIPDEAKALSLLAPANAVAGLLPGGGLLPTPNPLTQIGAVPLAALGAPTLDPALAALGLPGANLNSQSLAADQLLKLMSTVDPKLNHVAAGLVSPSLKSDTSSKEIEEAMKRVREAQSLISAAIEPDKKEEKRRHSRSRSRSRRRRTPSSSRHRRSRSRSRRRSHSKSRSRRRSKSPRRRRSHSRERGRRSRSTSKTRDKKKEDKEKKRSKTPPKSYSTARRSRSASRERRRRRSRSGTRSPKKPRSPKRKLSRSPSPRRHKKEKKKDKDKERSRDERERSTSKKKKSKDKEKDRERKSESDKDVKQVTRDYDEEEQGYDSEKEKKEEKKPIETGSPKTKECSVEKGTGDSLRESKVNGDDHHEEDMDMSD
inactive: [1] -0.029 | [2] -0.058 | [3] 0.009 | [4] 0.032 | [5] -0.022 | [6] 0.007 | [7] 0.087 | [8] 0.053 | [9] 0.059 | [10] 0.023 | [11] -0.088 | [13] 0.074 | [14] 0.047 | [15] -0.022 | [16] -0.072 | [17] 0.02 | [18] 0.006 | [19] -0.018 | [20] 0.128
active: [12] -0.311

SMC5 (UniProt Q8IY18)
UniProt Q8IY18, sequence (Q8IY18 whole entry, looked up): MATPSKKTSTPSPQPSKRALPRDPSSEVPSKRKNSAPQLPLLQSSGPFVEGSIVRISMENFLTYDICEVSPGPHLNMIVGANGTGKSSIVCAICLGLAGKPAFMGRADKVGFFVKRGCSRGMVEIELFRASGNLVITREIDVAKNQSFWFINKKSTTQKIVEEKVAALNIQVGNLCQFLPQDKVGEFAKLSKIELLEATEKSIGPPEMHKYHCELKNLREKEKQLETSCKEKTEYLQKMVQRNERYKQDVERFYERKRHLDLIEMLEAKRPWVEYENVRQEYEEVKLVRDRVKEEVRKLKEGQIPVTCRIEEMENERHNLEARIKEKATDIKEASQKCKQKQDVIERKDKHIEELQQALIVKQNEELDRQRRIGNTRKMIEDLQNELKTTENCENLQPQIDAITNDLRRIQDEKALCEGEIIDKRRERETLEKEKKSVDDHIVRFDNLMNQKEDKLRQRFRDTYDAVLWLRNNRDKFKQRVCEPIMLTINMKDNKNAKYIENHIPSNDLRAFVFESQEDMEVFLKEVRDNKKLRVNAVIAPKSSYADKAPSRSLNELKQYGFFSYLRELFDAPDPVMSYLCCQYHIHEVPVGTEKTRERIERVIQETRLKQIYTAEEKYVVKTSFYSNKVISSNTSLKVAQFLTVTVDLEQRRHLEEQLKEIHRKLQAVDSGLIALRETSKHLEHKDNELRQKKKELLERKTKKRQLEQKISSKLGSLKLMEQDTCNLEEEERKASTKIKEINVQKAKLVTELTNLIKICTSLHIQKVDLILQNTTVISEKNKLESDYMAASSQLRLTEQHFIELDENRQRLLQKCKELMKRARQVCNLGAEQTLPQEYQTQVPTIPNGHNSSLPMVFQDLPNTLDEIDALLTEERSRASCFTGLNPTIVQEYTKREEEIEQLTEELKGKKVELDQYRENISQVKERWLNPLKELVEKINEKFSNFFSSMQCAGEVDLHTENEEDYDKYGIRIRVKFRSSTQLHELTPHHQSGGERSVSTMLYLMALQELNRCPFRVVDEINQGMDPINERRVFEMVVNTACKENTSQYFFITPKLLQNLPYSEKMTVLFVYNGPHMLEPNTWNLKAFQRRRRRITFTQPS
inactive: [1] -0.038 | [2] -0.067 | [3] -0.017 | [4] -0.032 | [5] -0.014 | [6] 0.043 | [7] -0.033 | [8] -0.02 | [9] -0.033 | [10] -0.048 | [11] 0.042 | [12] 0.054 | [13] -0.009 | [14] 0.018 | [15] -0.023 | [16] -0.025 | [17] 0.033 | [18] 0 | [19] 0.005 | [20] 0.037

TBK1 (UniProt Q9UHD2)
UniProt Q9UHD2, sequence (Q9UHD2 whole entry, looked up): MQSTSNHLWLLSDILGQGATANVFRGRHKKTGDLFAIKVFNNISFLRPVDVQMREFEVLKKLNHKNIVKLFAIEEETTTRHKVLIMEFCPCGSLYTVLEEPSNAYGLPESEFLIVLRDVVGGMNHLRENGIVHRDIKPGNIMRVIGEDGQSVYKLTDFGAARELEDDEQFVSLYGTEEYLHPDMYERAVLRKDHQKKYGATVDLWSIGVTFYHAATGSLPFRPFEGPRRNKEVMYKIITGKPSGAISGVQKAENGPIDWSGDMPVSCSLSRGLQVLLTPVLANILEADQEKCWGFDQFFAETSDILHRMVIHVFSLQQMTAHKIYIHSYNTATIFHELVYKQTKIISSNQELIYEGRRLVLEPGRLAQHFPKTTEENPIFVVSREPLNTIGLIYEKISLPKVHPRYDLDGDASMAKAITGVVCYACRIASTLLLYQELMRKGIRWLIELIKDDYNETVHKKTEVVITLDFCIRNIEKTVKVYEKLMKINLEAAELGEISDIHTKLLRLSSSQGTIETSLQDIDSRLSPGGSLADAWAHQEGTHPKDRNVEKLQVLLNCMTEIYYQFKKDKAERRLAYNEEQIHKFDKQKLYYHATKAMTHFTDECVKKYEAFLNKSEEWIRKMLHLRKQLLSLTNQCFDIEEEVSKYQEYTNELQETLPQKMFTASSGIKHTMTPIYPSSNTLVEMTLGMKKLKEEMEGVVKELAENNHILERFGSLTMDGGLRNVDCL
inactive: [1] -0.018 | [2] -0.03 | [3] 0.019 | [4] -0.007 | [5] 0.163 | [6] -0.012 | [7] 0.089 | [8] 0.083 | [9] 0.065 | [10] 0.028 | [11] -0.093 | [12] -0.232 | [13] 0.055 | [14] 0.019 | [15] 0.002 | [16] 0.023 | [17] -0.033 | [18] 0.076 | [19] 0.172 | [20] -0.152

SSB (UniProt P05455)
inactive: [1] -0.02 | [2] 0.024 | [3] -0.026 | [4] 0.024 | [5] 0.019 | [6] -0.003 | [7] 0.003 | [8] 0.036 | [9] -0.175 | [10] 0.074 | [11] -0.154 | [12] -0.131 | [13] 0.083 | [14] -0.011 | [15] 0.015 | [16] 0.04 | [17] -0.012 | [18] 0.044 | [19] -0.001 | [20] -0.194

TFAM (UniProt Q00059)
inactive: [1] 0.039 | [2] -0.004 | [3] -0.036 | [4] -0.036 | [5] 0.079 | [6] -0.05 | [7] -0.043 | [8] -0.033 | [9] -0.055 | [10] -0.023 | [11] 0.058 | [12] 0.059 | [13] 0.007 | [14] -0.053 | [15] 0.035 | [16] 0.062 | [17] -0.074 | [18] -0.017 | [19] 0.098 | [20] 0.049

SNX11 (UniProt Q9Y5W9)
UniProt Q9Y5W9, sequence (Q9Y5W9 whole entry, looked up): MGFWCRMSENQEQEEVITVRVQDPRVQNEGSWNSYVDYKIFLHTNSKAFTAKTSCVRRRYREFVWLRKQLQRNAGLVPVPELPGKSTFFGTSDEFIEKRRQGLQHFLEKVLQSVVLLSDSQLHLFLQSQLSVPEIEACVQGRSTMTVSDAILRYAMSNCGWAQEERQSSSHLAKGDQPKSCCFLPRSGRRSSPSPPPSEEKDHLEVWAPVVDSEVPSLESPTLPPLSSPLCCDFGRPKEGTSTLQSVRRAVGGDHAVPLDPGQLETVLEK
active: [20] -0.646
inactive: [1] -0.008 | [2] 0.012 | [3] -0.003 | [4] 0.043 | [5] 0.014 | [6] 0.043 | [7] 0.025 | [8] 0.022 | [9] -0.006 | [10] 0.019 | [11] -0.167 | [12] -0.324 | [13] 0.066 | [14] -0.031 | [15] -0.097 | [16] -0.022 | [17] -0.024 | [18] -0.007 | [19] 0.167

SRSF2 (UniProt Q01130)
UniProt Q01130, sequence (Q01130 whole entry, looked up): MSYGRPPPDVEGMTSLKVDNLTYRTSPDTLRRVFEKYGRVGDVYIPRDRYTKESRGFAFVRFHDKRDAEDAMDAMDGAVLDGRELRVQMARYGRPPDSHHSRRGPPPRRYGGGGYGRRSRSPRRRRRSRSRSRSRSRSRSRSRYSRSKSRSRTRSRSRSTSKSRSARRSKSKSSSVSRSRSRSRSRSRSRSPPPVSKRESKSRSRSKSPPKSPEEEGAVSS
inactive: [1] -0.023 | [2] 0.053 | [3] -0.033 | [4] -0.032 | [5] 0.036 | [6] -0.046 | [7] -0.025 | [8] -0.023 | [9] 0.005 | [10] -0.007 | [11] 0.087 | [12] 0.134 | [13] -0.027 | [14] -0.069 | [15] 0.047 | [16] 0.022 | [17] -0.082 | [18] -0.024 | [19] 0.045 | [20] 0.054
